Shown are actives, neighbours in structure and some others; about 1.2% of the full set was active somewhere.
PfHsp40 yeast: compounds rescuing yeast from Plasmodium falciparum HSP40 toxicity; S. cerevisiae expressing PfHsp40, growth rescue, ATP luminescence; growth rescue, % at 12.5 µM; actives 0.68% (n = 340,000); in the data active = growth rescue above about 28%, passing the limit was not always enough;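 note: yeast W303a lacking pdr1 and pdr3 grown in galactose medium; growth measured after three days at 30 °C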
Yp Topo-I inh: inhibitors of Yersinia pestis topoisomerase I; Y. pestis Topo-I cleavage product accumulation, plate reader; activity, % at 10 µM; actives 0.064% (n = 360,000); AID 504884; in the data active = activity above about 50%, passing the limit was not always enough
TcdB GH inh: inhibitors of Clostridioides difficile toxin B glycohydrolase. inhibition, % at 9.99 µM. P18177. TcdB glycohydrolase enzymatic assay, plate reader. actives 0.24% (n = 350,000). AID 652162; in the data active = inhibition above about 10%
BioA inh: blocks M. tuberculosis BioA enzyme activity. actives 0.096% (n = 360,000). inhibition, % at 9.99 µM. purified M. tuberculosis BioA enzyme, plate reader; in the data active = inhibition above about 40%
PrP 5UTR inh: suppresses PrP 5' UTR mRNA reporter expression. inhibition, % (no concentration beside the values). actives 0.35% (n = 340,000). AID 488862. cell-based PrP 5' UTR mRNA reporter, plate reader; in the data active = inhibition above about 52%; note: 0 = median of the neutral control wells
FadD28 binding: blocks FadD28 binding to the bisubstrate probe; fluorescence polarization; inhibition, % at 12.5 µM; actives 0.22% (n = 360,000); in the data active = inhibition above about 8.5%, passing the limit was not always enough
Numbers without * were called inactive; ? = inconclusive; · = no result given.

SMILES | PfHsp40 yeast | Yp Topo-I inh | TcdB GH inh | BioA inh | PrP 5UTR inh | FadD28 binding
CC1Cc2nc(SCC(=O)N3CCN(c4ccccc4)CC3)n(C)c(=O)c2S1 (stereo not given) | 0 | 25 | 3 | 23 | -12 | 0
C[C@@H]1CCCCO[C@@H](CN(C)C(=O)NC2CCCCC2)[C@H](C)CN([C@@H](C)CO)C(=O)c2cc(NC(=O)c3ccncc3)ccc2O1 | · | · | -1 | 0 | · | ·
O=S(=O)(/C=C/c1ccccc1)NC1CCCCCC1 | 63* | 16 | 3 | · | -38 | 0
O=C1C=C(Nc2ccccc2O)c2ccccc2C1=O | 74* | 4 | -6 | 1 | -67 | 4
COCCNC(=O)C[C@@H]1C[C@H]2c3cc(NC(=O)C4CCOCC4)ccc3O[C@H]2[C@H](CO)O1 | · | · | 1 | -1 | · | ·
Cc1nn(C)c2ncc(C(=O)c3cc(F)ccc3O)cc12 | 0 | 3 | · | · | 4 | -2
O/N=C/c1cc(Br)ccc1OCc1cccc(F)c1 | 279* | 4 | · | 2 | -4 | -2
CN(C)C(=O)c1cccc(-c2ccc([C@H]3[C@@H](CO)N(C(=O)C4CCCC4)[C@H]3C#N)cc2)c1 | · | · | 0 | · | · | ·
COc1ccccc1C=NN1C(=O)CSC1=S | 0 | -8 | 0 | · | -22 | -2
COc1cc(/C=C/[N+](=O)[O-])ccc1OC(=O)c1cc2ccccc2oc1=O | 118* | 1 | 1 | -3 | -17 | -2
COc1ccc(C(=O)NCCc2c[nH]c3ccccc23)cc1S(=O)(=O)N1CCCCC1C (stereo not given) | 2 | 16 | 2 | 6 | -11 | 62*
CCOC(=O)c1c(C)[nH]c(/C(C)=N/O)c1C | 1 | -15 | 3 | 0 | -5 | -2
CCn1c(=O)c(C(=O)NCCc2ccc(OC)c(OC)c2)c(O)c2ccccc21 | 10 | -6 | 0 | -1 | · | 3
COc1ccc(C(=O)N2CCN(c3ncnc4c(-c5ccccc5)nsc34)CC2)cc1 | 1 | -3 | · | -2 | -23 | 0
Cc1ccccc1-c1ccc([C@@H]2[C@H](CO)N3CCCCN(C(=O)CN4CCOCC4)C[C@@H]23)cc1 | · | · | -1 | 7 | · | ·
CC(=O)N1CCc2cc(Br)cc(S(=O)(=O)N3CCN(c4ccccn4)CC3)c21 | 0 | 36 | · | 0 | -11 | 4
O=C1C=C(c2ccccc2)C(=O)N1Nc1ccccc1 | 264* | -2 | · | · | -1 | 0
COc1ccc(C(=O)N2CCOCC2)cc1S(=O)(=O)N1CCCc2ccccc21 | 0 | 3 | 12* | · | -20 | 0
O=C(/C=C/NCc1cccnc1)c1ccc(-c2ccccc2)cc1 | 114* | -8 | 1 | -2 | -10 | 0
CN(C)CC/C=C1\c2ccccc2Sc2ccc(Cl)cc21 | 1 | 2 | 3 | 3 | 9 | -3
C[C@@H]1CCCCO[C@@H](CN(C)Cc2ccc3c(c2)OCO3)[C@H](C)CN([C@H](C)CO)C(=O)c2cc(NS(=O)(=O)c3ccc(Cl)cc3)ccc2O1 | · | · | -1 | 2 | · | ·
Cc1cccc(NC(=O)CN2C(=O)N/C(=C/c3cc(C)n(-c4cccnc4)c3C)C2=O)c1 | 0 | -9 | 0 | · | -20 | 28*
C=CCn1c(=O)c(C(=O)NCCNCC)c(O)c2ccccc21 | 0 | -16 | -8 | -4 | -2 | -6
COCC(=O)N1C[C@H](C)[C@@H](OC)CN(C)C(=O)c2cc(NC(=O)c3cnccn3)ccc2OC[C@@H]1C | · | · | 0 | 0 | · | ·
COc1ccc(C2CC(=O)C3=C(C2)NC(C)=C(C(=O)Nc2ccccc2C)C3c2coc3ccc(C)cc3c2=O)cc1OC (stereo not given) | 63* | 25 | · | 0 | 0 | -1
SMILES | PfHsp40 yeast | Yp Topo-I inh | TcdB GH inh | BioA inh | PrP 5UTR inh | FadD28 binding
CCCS(=O)(=O)c1c(S(=O)(=O)CCC)c2c(C)cccn2c1C(=O)N/N=C/c1cc(O)cc(O)c1 | 452* | -11 | 2 | 3 | -4 | -2
C[C@@H]1CCCCO[C@H](CN(C)CC2CCCCC2)[C@H](C)CN([C@H](C)CO)C(=O)c2cc(NC(=O)Cc3ccccc3)ccc2O1 | · | · | 0 | 0 | · | ·
O=C(CN1CCCc2ccccc21)N/N=C/c1c(O)ccc2ccccc12 | 179* | -14 | 1 | · | -14 | -4
C[C@@H]1CN([C@H](C)CO)C(=O)c2cccc(NS(=O)(=O)c3ccc(Cl)cc3)c2O[C@@H]1CN(C)Cc1ccc(-c2ccccc2)cc1 | · | · | 2 | -2 | · | ·
Cc1ccc(C(=O)N/N=C/c2ccoc2)cc1C | 1 | -2 | 1 | 49* | -7 | 2
O=C(NC(=S)NNC(=O)c1ccc(Cl)cc1Cl)c1cccnc1 | 0 | -4 | · | 4 | 4 | 1
C[C@@H]1CN([C@H](C)CO)C(=O)c2cc(C#Cc3ccccn3)cnc2O[C@H]1CN(C)C(=O)c1cnccn1 | · | · | 0 | 3 | · | ·
CN1c2ccc(-c3ccc(F)cc3)cc2[C@@H]2[C@@H](CCN2C(=O)C2CCOCC2)[C@H]1CO | · | · | 0 | · | · | ·
COc1ccc(C(=O)N2CC(=O)Nc3ccccc32)cc1S(=O)(=O)N1CCOCC1 | -2 | 1 | 0 | -1 | · | -4
C=CCn1c(=O)c(C(=O)NCc2ccccc2)c(O)c2ccccc21 | 129* | 27 | 2 | 0 | -18 | -3
CCn1c(SCC(=O)N2CCCc3ccccc32)nnc1-c1ccco1 | 48* | -3 | · | 1 | -2 | -2
CN(C)c1ccc(C=C2SC(=S)NC2=O)cc1 | -1 | -6 | 2 | -1 | -37 | ·
O=C(O)C(Cc1ccccc1)N1C(=O)/C(=C/C=C/c2ccco2)SC1=S (stereo not given) | 1 | -10 | -2 | 2 | -26 | 39*
CNC(=O)C[C@H]1CC[C@@H]2[C@@H](COc3ccc(NC(=O)c4ccc(OC)cc4)cc3C(=O)N2C)O1 | · | · | 12* | 7 | · | ·
CCC(C(=O)OC)n1cnc2scc(-c3ccc(C)c(C)c3)c2c1=O (stereo not given) | 166* | 28 | 2 | -1 | -5 | -2
CO[C@@H]1CN(C)C(=O)c2cc(NC(=O)c3cc(C)on3)ccc2OC[C@H](C)N(CC2CC2)C[C@H]1C | · | · | · | 1 | · | ·
C[C@@H]1CN([C@H](C)CO)C(=O)c2cc(NC(=O)Nc3ccc4c(c3)OCO4)ccc2O[C@@H](C)CCCCO[C@H]1CN(C)Cc1ccccc1 | · | · | 0 | -2 | · | ·
CC(C)(c1cc(Br)c(O)c(Br)c1)c1cc(Br)c(O)c(Br)c1 | 331* | 7 | 1 | 2 | 0 | 20*
O=c1c2cc(Cl)ccc2nc(-c2ccccc2Cl)n1O | 12 | 1 | 1 | · | -21 | -3
COC(=O)C[C@H]1CC[C@H]2[C@@H](COc3ccc(NS(C)(=O)=O)cc3C(=O)N2C)O1 | · | · | 0 | · | · | ·
CC1CCN(c2oc(Cc3cccc4ccccc34)nc2C#N)CC1 | ? | 55* | · | -1 | -7 | 3
Cc1ccccc1S(=O)(=O)N(C)C[C@H]1OCc2ccccc2-c2c(n(C)c3ccccc23)C(=O)N([C@@H](C)CO)C[C@H]1C | · | · | · | -1 | · | ·
CC(C)Sc1nnc(NC(=O)c2ccco2)s1 | 0 | 4 | 22* | -2 | -40 | -4
CCOc1cc(/C=N/Nc2ccc(S(=O)(=O)Nc3ccccc3C(=O)O)cc2[N+](=O)[O-])cc(Cl)c1O | · | -9 | 0 | 0 | · | 25*
CCCNC(=O)c1ccc2c(=O)c(O)c(-c3ccc(OC)cc3)[nH]c2c1 | 185* | -4 | · | 0 | -25 | -5

Assay outcomes from PubChem BioAssay.
